Screening data (PubChem BioAssay)
NS1 function inh – blocks influenza NS1 protein function; AID 2326; Potency, µM (series often up to 46.1 µM), for the others: top-dose activity, positive = more growth; hit rate 0.4% among 270,000; calls by dose curve; also: actives are rising curves; nearly all actives have a fitted effect of over 50% in size
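Recovery from NS1-induced slow growth read by OD600 in budding yeast switched to galactose assay medium (pH 6.0, -URA) at 1:100 dilution. Compound 23 nl per well; the matching strain lacking NS1 serves as control.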
SARS PLP yeast – blocks SARS-CoV papain-like protease in a yeast assay; S. cerevisiae expressing SARS-CoV PLpro, growth rescue; Potency, µM (series often up to 32.9 µM), for inactives: top-dose activity, positive = growth rescue, usual class: activators; hit rate 0.19% among 330,000; calls by dose curve; also: 0% is about no effect; nearly all actives have a fitted effect of over 55% in size
RE007 growth inh – less growth of the S. pombe RE007 Vpr strain; Potency, µM (doses to about 92.2 µM), without a hit: top-dose activity change, negative = less growth, actives largely listed as inhibitors; S. pombe RE007 Vpr strain, BacTiter-Glo ATP luminescence, 24 h; hit rate 0.21% among 360,000; active = well fitted falling curve with a large enough effect; inconclusive = small, poorly fitted or top-dose-only effect; inactive = no such curve, though single readings can be large or run the other way; also: % is scaled to controls: 0 for no effect and ±100 for the full control effect; nearly all actives have a fitted effect of over 50% in size
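Fission yeast strain RE007, carrying one chromosomally integrated HIV-1 vpr copy, was seeded at OD 0.01 in PMG+AL medium with 23 nL pinned compound. After 24 h at 30 °C and 99% humidity, viability was read by BacTiter-Glo luminescence.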
Sm TGR block – blocks Schistosoma mansoni thioredoxin glutathione reductase; Potency, µM (titrated, usually from 114 µM), without a hit: at the highest dose activity change, negative = inhibition, actives largely listed as inhibitors; purified TGR, DTNB reduction, TNB absorbance 405 nm; hit rate 3% among 360,000; AID 485364; Q962Y6; also: % is scaled to controls: 0 for no effect and ±100 for the full control effect; nearly all actives have a fitted effect of over 60% in size
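First, TGR (20 nM dispensed) and NADPH were mixed with compound. Second, a 15 min room-temperature incubation followed. Third, further NADPH and then DTNB were added to start the reaction. Finally, TNB absorbance was monitored kinetically.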
Tb PYK inh – blocks Trypanosoma brucei pyruvate kinase. Q57TT1. TbPYK enzyme, Kinase-Glo Plus ATP luminescence, 45 min. Potency, µM (top dose mostly 76.8 µM), for inactives: at the top dose activity, negative = inhibition, actives largely listed as inhibitors. hit rate 0.12% among 410,000; also: % is scaled to controls: 0 for no effect and ±100 for the full control effect; nearly all actives have a fitted effect of over 50% in size
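Enzyme and substrate buffer are dispensed first and compound is pin-transferred. ADP at 130 uM final then starts the reaction, which runs 45 min at room temperature. Detection reagent is added for 10 min before luminescence is imaged.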
LmPK inh – blocks Leishmania mexicana pyruvate kinase activity; purified LmPK, Kinase-Glo ATP luminescence, 1 h; Potency, µM (series often up to 57.5 µM), for inactives: at the highest dose activity change, negative = inhibition, usual class: inhibitors; hit rate 0.37% among 290,000; AID 1721; also: % is scaled to controls: 0 for no effect and ±100 for the full control effect
Target sequence (Q27686 whole entry, looked up): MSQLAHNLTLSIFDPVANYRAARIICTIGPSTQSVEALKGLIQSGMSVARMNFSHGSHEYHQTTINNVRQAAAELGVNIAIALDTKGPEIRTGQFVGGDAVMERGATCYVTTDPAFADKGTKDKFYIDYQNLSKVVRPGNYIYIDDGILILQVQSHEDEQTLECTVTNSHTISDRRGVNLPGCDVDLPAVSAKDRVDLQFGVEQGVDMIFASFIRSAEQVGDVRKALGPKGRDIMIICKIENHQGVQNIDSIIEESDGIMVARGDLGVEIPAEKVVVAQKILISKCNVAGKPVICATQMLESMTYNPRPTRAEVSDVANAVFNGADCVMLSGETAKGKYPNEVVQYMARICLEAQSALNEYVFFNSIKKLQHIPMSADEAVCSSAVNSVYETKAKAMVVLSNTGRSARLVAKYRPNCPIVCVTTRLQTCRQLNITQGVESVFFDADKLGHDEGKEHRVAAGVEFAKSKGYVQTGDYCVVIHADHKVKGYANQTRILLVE
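Pyruvate kinase activity monitored as ATP production (luciferase luminescence). Conditions: 0.1 nM enzyme, 0.5 mM PEP, 0.1 mM ADP, 1 h, RT; normalized against uninhibited and no-enzyme wells.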
* marks the source's active call; other numbers are inactive results; ? = inconclusive; . = no result given; [ ] = remark or other dose. Most compounds without a hit are left out; they make up all but 3.3% or so of the library. Unless noted, calls follow the shape of the dose curve; as a rule, active = well fitted curve in the direction sought with a large enough effect; inconclusive = small, poorly fitted or top-dose-only effect, or another doubt; inactive = no such curve, though single readings can be large; an effect the other way counts as inactive or inconclusive. Potency is read from the fitted curve at half-maximal effect.

SMILES	NS1 function inh	SARS PLP yeast	RE007 growth inh	Sm TGR block	Tb PYK inh	LmPK inh
Cc1ccc2c(c1)COc1c3ccc(C(=O)N[C@@H](CO)C(C)C)cc3nn1-2	-8.7%	0.9%	0.1%	1.3%	-6.9%	3.1%
COC(=O)CSc1nc(SC)nc2c1sc1nc(-c3ccco3)c3c(c12)CC(C)(C)OC3	.	.	0.1%	.	-2.1%	.
CCc1cc(SC#N)cc(C)c1N	.	0.0%	-0.3%	5.8%	-1.3%	0.9%
CC[C@H]1CN(C)[C@H]2Cc3c([nH]c4ccccc34)C(=O)C[C@H]1[C@H]2C(=O)OC	12.8%	.	.	.	.	.
COC(=O)c1ccc(NC(=O)c2c(Br)cnn2C)cc1	-2.1%	-1.8%	-14.2%	14.1µM*	?	1.8%
CCOC(=O)CC1C(=O)NCCN1C(=O)c1cc2c(=O)n3ccccc3nc2s1 (configuration not stated)	-6.9%	6.3%	.	-5.2%	.	0.3%
CCN(CC)c1ccc(/C=N\NC(N)=O)cc1	10.5%	-18.8%	-5.4%	-2.3%	-6.1%	-5.9%
Clc1ccc(-c2nnc3sc(-c4ccccn4)nn23)cc1	-7.4%	0.1%	.	-17.2%	.	-0.2%
O=C(O)c1sc(C(=O)O)c(-c2ccccc2)c1-c1ccccc1	.	.	-10.7%	.	5.7%	.
O=C1S/C(=C\C=C\c2ccco2)C(=O)N1c1ccccc1	14.9%	-18.6%	2.3%	44.7µM*	-15.9%	-1.5%
COc1ccnc(CSC(N)=Nc2ccc(F)cc2)c1	3.5%	-6.0%	?	44.7µM*	?	0.1%
C#CC(=O)N(c1ccc(OC)cc1OC)C(C(=O)NC1CCCC1)c1cccs1 (configuration not stated)	3.1%	1.1%	8.5%	1.58µM*	5.6%	3.7%
CCOc1ccc(C2OC34CCCCC3C(C#N)(C#N)C2(C#N)C(=N)O4)cc1OC (configuration not stated)	22.8%	-5.9%	-2.1%	50.1µM*	-4.2%	11.6%
Cn1c(=O)c([N+](=O)[O-])c(-n2cnc3ccccc32)c2ccccc21	0.0%	-0.1%	0.0%	15.8µM*	-5.5%	-6.5%
N#CCc1ccc(NC(=O)/C=C/c2ccc([N+](=O)[O-])o2)cc1	.	-0.1%	7.3%	4.47µM*	1.6%	8.3%
Cc1cc(C(=O)OCC(=O)N2CCC(c3ccccc3)=N2)ccc1[N+](=O)[O-]	.	0.5%	0.0%	-5.2%	-0.7%	.
CCOc1cc(/C=C2\COc3ccccc3C2=O)ccc1OCC(=O)N(C)C	6.1%	-9.8%	-4.9%	?	-3.7%	2.4%
Cc1ccc(-c2nc3cc(C(C)C)ccc3o2)cc1NC(=O)c1cccs1	.	.	.	-2.9%	1.4%	.
Cc1ccc(-c2nn[nH]n2)cc1	-1.6%	2.3%	-1.6%	8.5%	4.3%	-10.2%
O=C(N/N=C/c1cccs1)c1n[nH]c2c1CCC2	6.9%	6.1%	-1.3%	1.6%	-18.0%	25.1µM*
C/C=C/COC(=O)c1[nH]c2c(c1C)C(=O)CC(c1ccco1)C2 (configuration not stated)	-1.4%	-19.6%	1.8%	50.1µM*	-9.4%	-3.4%
C[C@H](CN(C)C)C(=O)c1ccccc1C(=O)O	-1.0%	.	.	.	.	.
O=C(CN1C(=O)C(c2ccc(F)cc2)=NC12CCCCCC2)Nc1ccc(F)c(Cl)c1	.	.	.	2.2%	2.7%	.
CC(=O)c1ccccc1C(=O)N1CCCC(C(=O)c2ccc(C(F)(F)F)cc2)C1 (configuration not stated)	-5.4%	0.5%	-6.7%	39.8µM*	7.2%	9.9%
Oc1ccc2ccccc2c1/C=C\c1ccc2c(Br)cc(Br)c(O)c2n1	-43.0%	.	.	.	.	.
SMILES	NS1 function inh	SARS PLP yeast	RE007 growth inh	Sm TGR block	Tb PYK inh	LmPK inh
O=C(Nc1ccc(OCc2cc(=O)n3ccccc3n2)cc1)c1ccccc1Cl	.	.	.	5.4%	-3.5%	.
CC(C)(C)C(=O)OCOC(=O)C1N2C(=O)CC2S(=O)(=O)C1(C)C (configuration not stated)	.	.	.	.	1.6%	.
O=C1COc2ccc(C(=O)COC(=O)c3nc(Cl)ccc3Cl)cc2N1	.	-3.1%	7.9%	14.1µM*	-5.4%	.
COc1cc(CN2CCc3ccc(NC(=O)CCc4ccccc4OC)cc3C2)ccc1O	2.4%	-3.4%	-10.9%	12.6µM*	-5.0%	-2.0%
COc1cccc(NC(=O)CC2C(=O)OCCN2Cc2ccccc2)c1 (configuration not stated)	.	.	.	-35.8%	1.5%	.
CCN1CCOC(=O)C1CC(=O)Nc1cc(C)cc(C)c1 (configuration not stated)	.	.	.	17.8µM*	-4.6%	.
Cc1ccc(/C=N/NC(=O)c2cc(C)oc2C)cc1	-1.5%	-1.7%	-25.6%	-7.6%	-1.7%	12.6µM*
CCOC(=O)NC1(NC2CCCCC2)Oc2ccccc2O1	-70.8%	?	14.1%	15.8µM*	-9.4%	-2.2%
Cc1cccc(S(=O)(=O)N2CCn3cccc3C2C)c1 (configuration not stated)	.	7.7%	0.6%	44.7µM*	-0.9%	.
S=c1[nH]c(-c2ccccc2)cn1/N=C/c1cccnc1	9.7%	0.2%	19.7%	3.2%	?	3.55µM*
CCN(C(=O)CCc1nc(-c2ccc(C)cc2)no1)c1cccc(C(F)(F)F)c1	.	.	.	-6.6%	-6.1%	.
Cc1cc(C)cc(NC(=O)C2CCC(CNS(=O)(=O)c3ccc4c(c3)C(C)(C)C(=O)N4C)CC2)c1 (configuration not stated)	.	.	.	-5.1%	1.3%	.
O=C(/C=C/c1ccc2ccccc2n1)c1cc(Cl)ccc1O	10.7%	-4.8%	15.9%	25.1µM*	-3.7%	3.7%
CCOC(=O)CSC(=S)NC(=O)c1ccc(OC)cc1	15.0%	-59.7%	?	8.91µM*	0.3%	-3.3%
CCCc1cc(=O)oc2cc(C)c3c(-c4ccccc4)coc3c12	.	.	.	16.1%	3.1%	.
CCOc1ccccc1-n1c(CN2CCN(C(=O)c3ccco3)CC2)nc2ccccc2c1=O	-16.5%[9.22 µM]	-2.6%	4.4%	25.1µM*	0.0%	-2.9%
COc1ccc(Nc2nc(C)cc(C)c2C(N)=O)cc1	1.3%	7.0%	-8.3%	-0.5%	-5.2%	3.5%
COc1cccc(-c2nc(CS(=O)(=O)CC(=O)NC3CCCCC3C)c(C)o2)c1 (configuration not stated)	17.6%	14.8%	0.6%	39.8µM*	-1.2%	-1.8%
Cc1ccc(-c2nc(CS(=O)CC(=O)N3CCC4(CC3)OCCO4)c(C)o2)cc1 (configuration not stated)	5.7%	3.6%	.	44.7µM*	.	-4.8%
CN1CCN(S(=O)(=O)c2ccc(NC(=O)COc3ccccc3)cc2)CC1	.	2.4%	-6.2%	1.6%	5.5%	0.4%
CCOC(=O)C1(C(N)=O)OC1(c1ccc(Cl)cc1)c1ccccc1Cl (configuration not stated)	.	.	17.4%	.	3.7%	.
COc1cc(OC)cc(C(=O)NC(=S)Nc2ccc(Cl)c(C(=O)O)c2)c1	9.7%	2.9%	-3.0%	22.4µM*	2.9%	-4.3%
COc1ccc(NC(=O)CSc2nc3c(c(=O)n2-c2ccccc2)SCC3)c(OC)c1	-3.4%	2.9%	12.7%	25.1µM*	34.3%	6.5%
O=C1C(=O)c2cccc3cccc1c23	.	-12.0%	?	-0.6%	-9.4%	9.3%
